MBD2 DNA inh: MBD2-methylated oligo binding inhibition | AID 686964 | inhibition, % at 4.4 µM | Q9UBB5 | actives 0.31% (n = 370,000) | TR-FRET, MBD2 binding to methylated oligonucleotide; in the data active = inhibition above about 13%
Target sequence (Q9UBB5 whole entry, looked up): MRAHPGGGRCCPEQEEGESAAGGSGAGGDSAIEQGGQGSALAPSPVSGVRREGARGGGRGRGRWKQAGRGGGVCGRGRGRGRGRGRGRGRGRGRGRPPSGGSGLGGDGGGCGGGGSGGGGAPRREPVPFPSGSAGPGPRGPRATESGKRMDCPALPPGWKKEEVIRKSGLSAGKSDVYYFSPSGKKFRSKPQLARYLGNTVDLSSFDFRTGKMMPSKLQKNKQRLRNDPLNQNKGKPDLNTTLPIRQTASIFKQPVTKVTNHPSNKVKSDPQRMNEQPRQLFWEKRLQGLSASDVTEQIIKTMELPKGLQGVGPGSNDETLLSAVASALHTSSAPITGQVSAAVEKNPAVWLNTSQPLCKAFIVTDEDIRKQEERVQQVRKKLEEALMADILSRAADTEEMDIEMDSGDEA
UHRF1 binding: blocks human UHRF1 binding to methylated DNA; Q96T88; inhibition, % at 4.4 µM; UHRF1 binding to methylated oligo, TR-FRET; actives 0.75% (n = 370,000); AID 687016; in the data active = inhibition above about 21%;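 also: UHRF1 SRA domain binding a hemimethylated CpG hairpin DNA probe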
LEDGF integ inh: blocks HIV-1 LEDGF/p75-dependent DNA integration | TR-FRET IN-LEDGF/p75 DNA integration, Eu/Cy5 | inhibition, % at 3.7 µM | actives 0.64% (n = 370,000) | AID 743269;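 active = inhibition above the screen-wide mean plus 3 SD, cut at about 13% in these data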;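 also: signal is the Cy5 over europium emission ratio at 671 and 618 nm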
TCR CD3 inh: blocks the human TCR-CD3 interaction; actives 0.37% (n = 360,000); TAMRA-labeled TCR probe fluorescence, biochemical; inhibition, % at 9.4 µM; in the data active = inhibition above about 19%;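 also: recombinant mutant TCR 2C K166C tagged with TAMRA read by polarization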
Rin1-Abl PPI inh: blocks binding of human Rin1 to Abl. TR-FRET Rin1/Abl binding, biochemical. inhibition, % at 7.35 µM. P00519+Q13671. AID 588664. actives 0.4% (n = 360,000); in the data active = inhibition above about 5%, passing the limit was not always enough
IN multimer act: HIV-1 integrase multimerization activation, counter-screen; shares compounds with LEDGF integ inh; TR-FRET HIV-1 integrase multimerization, biochemical; activation, % at 7.7 µM; actives 17% (n = 2,000); AID 1053131; in the data active = activation above about 8.9%
TR-FRET interf: TR-FRET optical interference, LEDGF/p75 integration counter-screen. shares compounds with LEDGF integ inh. TR-FRET optical interference counterscreen, HIV-1 IN multimerization. inhibition, % at 7.7 µM. 2,000 tested, under 10 active;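 active = inhibition above the mean over all tested compounds plus 3 SD, which no compound reached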
LEDGF integ conf: confirmation of HIV-1 LEDGF/p75-dependent integration inhibitors | shares compounds with LEDGF integ inh | actives 36% (n = 2,000) | inhibition, % at 3.7 µM | AID 1053136 | TR-FRET LEDGF/p75-dependent HIV-1 integration, biochemical; in the data active = inhibition above about 14%
Hits are given with their value. Compounds with a hit are over-represented: about 2% of the library has one in this group of screens.

Results for CC(=O)Nc1ccc(CNc2nc3cc(-c4ccc(F)cc4)sc3c(=O)n2C)cc1 ?
MBD2 DNA inh: inactive; UHRF1 binding: inactive; LEDGF integ inh: inactive; TCR CD3 inh: inactive; Rin1-Abl PPI inh: inactive

Results for O=C(O)CCN1C(=O)/C(=C/c2ccc(-c3nc4ccccc4s3)o2)SC1=S ?
MBD2 DNA inh: inactive; UHRF1 binding: inactive; LEDGF integ inh: 17; TCR CD3 inh: inactive; Rin1-Abl PPI inh: inactive; IN multimer act: inactive; TR-FRET interf: inactive; LEDGF integ conf: 16

What do the screens show for `CC(=O)N1CCn2c3c(c(=O)c4cc(C)ccc42)CCC31` (stereo not drawn)?
MBD2 DNA inh: inactive; UHRF1 binding: inactive; LEDGF integ inh: 20; TCR CD3 inh: inactive; Rin1-Abl PPI inh: inactive; IN multimer act: inactive; TR-FRET interf: inactive; LEDGF integ conf: 23

Results for Cc1oc(-c2ccc(Cl)cc2)nc1CS(=O)CC(=O)NCCCN1CCOCC1 (stereo not drawn) ?
MBD2 DNA inh: inactive; UHRF1 binding: inactive; LEDGF integ inh: 17.6; TCR CD3 inh: inactive; Rin1-Abl PPI inh: inactive; IN multimer act: inactive; TR-FRET interf: inactive; LEDGF integ conf: inactive

What do the screens show for `COc1ccc(CNC[C@H]2O[C@@H](n3ccc(=O)[nH]c3=O)[C@H](O)[C@@H]2O)cc1`?
MBD2 DNA inh: inactive; UHRF1 binding: inactive; LEDGF integ inh: inactive; TCR CD3 inh: inactive; Rin1-Abl PPI inh: inactive

How did CSCCC(c1nnnn1C1CCCCC1)N1CCN(C/C=C/c2ccccc2)CC1 (stereo not drawn) do in these assays?
MBD2 DNA inh: inactive; UHRF1 binding: inactive; LEDGF integ inh: inactive; TCR CD3 inh: inactive; Rin1-Abl PPI inh: inactive

What do the screens show for `Cc1ccccc1N=Cc1cc2c(cc1O)OC(N)=C(C#N)C2c1ccccc1` (stereo not drawn)?
MBD2 DNA inh: inactive; UHRF1 binding: inactive; LEDGF integ inh: 19; TCR CD3 inh: inactive; Rin1-Abl PPI inh: inactive; IN multimer act: inactive; TR-FRET interf: inactive; LEDGF integ conf: 35

How did O=C(O)c1ccc(NS(=O)(=O)c2ccc3c(c2)C2C=CCC2C(c2ccccc2F)N3)cc1 (stereo not drawn) do in these assays?
MBD2 DNA inh: inactive; UHRF1 binding: inactive; LEDGF integ inh: 43; TCR CD3 inh: inactive; Rin1-Abl PPI inh: inactive; IN multimer act: 17; TR-FRET interf: inactive; LEDGF integ conf: 33

Results for O=C(CCCCCN1C(=O)c2ccccc2C1=O)NC1CCCC1 ?
MBD2 DNA inh: inactive; UHRF1 binding: inactive; LEDGF integ inh: 65.6; TCR CD3 inh: inactive; Rin1-Abl PPI inh: inactive; IN multimer act: inactive; TR-FRET interf: inactive; LEDGF integ conf: inactive

How did COC(=O)[C@]1(Cc2ccccc2)NC=C(C(=O)c2ccccc2)[C@@H]1c1cccs1 do in these assays?
MBD2 DNA inh: inactive; UHRF1 binding: inactive; LEDGF integ inh: inactive; TCR CD3 inh: inactive

How did COC(=O)C1=C(O)/C(=C\c2ccc(CNS(=O)(=O)c3ccc(Cl)cc3)o2)N=C1C do in these assays?
MBD2 DNA inh: inactive; UHRF1 binding: inactive; LEDGF integ inh: 53; TCR CD3 inh: inactive; Rin1-Abl PPI inh: inactive; IN multimer act: inactive; TR-FRET interf: inactive; LEDGF integ conf: 14

What do the screens show for `COC(=O)C(C)N(C(=O)c1cccc2ccccc12)c1c(C)cccc1C` (stereo not drawn)?
MBD2 DNA inh: inactive; UHRF1 binding: inactive; LEDGF integ inh: 78; TCR CD3 inh: inactive; Rin1-Abl PPI inh: inactive; IN multimer act: inactive; TR-FRET interf: inactive; LEDGF integ conf: inactive

How did O=C(O)C1CCN(C(=O)c2ccccc2N2C(=O)[C@@H]3Cc4c([nH]c5ccccc45)C(c4cccc(Cl)c4)N3C2=O)CC1 (stereo partly drawn) do in these assays?
MBD2 DNA inh: inactive; UHRF1 binding: inactive; LEDGF integ inh: inactive; TCR CD3 inh: inactive; Rin1-Abl PPI inh: inactive

How did COc1ccc(CN2CCc3c([nH]c4ccccc34)C2)c(OC)c1C do in these assays?
MBD2 DNA inh: inactive; UHRF1 binding: inactive; LEDGF integ inh: inactive; TCR CD3 inh: inactive; Rin1-Abl PPI inh: inactive

Results for Cc1c(NC(=O)c2cccc(NC(=O)Cc3ccc(F)cc3)c2)c(=O)n(-c2ccccc2)n1C ?
MBD2 DNA inh: inactive; UHRF1 binding: inactive; LEDGF integ inh: 19; TCR CD3 inh: inactive; Rin1-Abl PPI inh: inactive; IN multimer act: inactive; TR-FRET interf: inactive; LEDGF integ conf: inactive

What do the screens show for `Cc1ccc(N=C2NC(=O)/C(=C/C=C/c3ccco3)S2)cc1`?
MBD2 DNA inh: inactive; UHRF1 binding: inactive; LEDGF integ inh: 22; TCR CD3 inh: inactive; Rin1-Abl PPI inh: inactive; IN multimer act: 17; TR-FRET interf: inactive; LEDGF integ conf: 58

Results for CCCCOCCCNC(=O)C[C@H]1C[C@@]2(C(=O)OC)C(=C[C@H](C(C)(C)C)O[C@@H]2C)N(Cc2ccc(Cl)cc2Cl)C1=O ?
MBD2 DNA inh: inactive; UHRF1 binding: inactive; LEDGF integ inh: 20; IN multimer act: inactive; TR-FRET interf: inactive; LEDGF integ conf: inactive

Results for O=C(Cc1csc(-c2ccccc2)n1)NCC(=O)Nc1ccc(F)c(F)c1F ?
MBD2 DNA inh: inactive; UHRF1 binding: inactive; LEDGF integ inh: inactive; TCR CD3 inh: inactive; Rin1-Abl PPI inh: inactive

Results for CCCC(=O)Nc1cc(C)c2c(=O)oc3ccccc3c2n1 ?
MBD2 DNA inh: inactive; UHRF1 binding: inactive; LEDGF integ inh: inactive; TCR CD3 inh: inactive; Rin1-Abl PPI inh: inactive

How did Cn1c(CNc2ccc(O)cc2)nc2ccccc21 do in these assays?
MBD2 DNA inh: inactive; UHRF1 binding: inactive; LEDGF integ inh: 16; TCR CD3 inh: inactive; Rin1-Abl PPI inh: inactive; IN multimer act: inactive; TR-FRET interf: inactive; LEDGF integ conf: inactive

What do the screens show for `O=C(O)c1cc(-c2ccco2)nc2ccccc12`?
MBD2 DNA inh: inactive; UHRF1 binding: inactive; LEDGF integ inh: inactive; TCR CD3 inh: inactive; Rin1-Abl PPI inh: inactive

How did Nc1cc(Cl)ccc1Oc1ccccc1 do in these assays?
MBD2 DNA inh: inactive; UHRF1 binding: inactive; LEDGF integ inh: 35.7; TCR CD3 inh: inactive; Rin1-Abl PPI inh: inactive; IN multimer act: inactive; TR-FRET interf: inactive; LEDGF integ conf: inactive

What do the screens show for `C=CCn1c(C)cc(-c2csc(NC(=O)C3=COCCO3)n2)c1C`?
MBD2 DNA inh: inactive; UHRF1 binding: inactive; LEDGF integ inh: 51; TCR CD3 inh: inactive; Rin1-Abl PPI inh: inactive; IN multimer act: inactive; TR-FRET interf: inactive; LEDGF integ conf: inactive

What do the screens show for `CCN(Cc1cc(OC)c(OC)c(OC)c1)S(=O)(=O)c1ccccc1Br`?
MBD2 DNA inh: inactive; UHRF1 binding: inactive; LEDGF integ inh: inactive; TCR CD3 inh: inactive

What do the screens show for `O=C(NCCNCc1ccc(F)cc1)c1ccco1`?
MBD2 DNA inh: inactive; UHRF1 binding: inactive; LEDGF integ inh: 21.6; TCR CD3 inh: inactive; Rin1-Abl PPI inh: inactive; IN multimer act: inactive; TR-FRET interf: inactive; LEDGF integ conf: inactive

What do the screens show for `Cc1nc(SC2CC(=O)N(c3cc(Cl)cc(Cl)c3)C2=O)nc2c1CCCC2` (stereo not drawn)?
MBD2 DNA inh: inactive; UHRF1 binding: inactive; LEDGF integ inh: inactive; TCR CD3 inh: inactive; Rin1-Abl PPI inh: inactive

Screens deposited in PubChem by The Scripps Research Institute Molecular Screening Center.
